Test results reported in the supplement of paper PMC11732987, “Enantioselective OTUD7B fragment discovery through chemoproteomics screening and high-throughput optimisation” (Communications Chemistry, 2025).

Key:
Assay in all cases: log2 ratio of Biotin-Ahx-Ub-VS probe labelling (fragment/DMSO); higher = less target engagement (more negative = stronger competition), active = hit call of the paper (q ≤ 0.05, log2 ratio ≤ -1)
Conditions in all cases: compound concentration: 200 uM; treatment time: 3 h
[1] = target: USP9X (UniProt Q93008)
USP9X, sequence (Q93008 whole entry, the tested form may be a part): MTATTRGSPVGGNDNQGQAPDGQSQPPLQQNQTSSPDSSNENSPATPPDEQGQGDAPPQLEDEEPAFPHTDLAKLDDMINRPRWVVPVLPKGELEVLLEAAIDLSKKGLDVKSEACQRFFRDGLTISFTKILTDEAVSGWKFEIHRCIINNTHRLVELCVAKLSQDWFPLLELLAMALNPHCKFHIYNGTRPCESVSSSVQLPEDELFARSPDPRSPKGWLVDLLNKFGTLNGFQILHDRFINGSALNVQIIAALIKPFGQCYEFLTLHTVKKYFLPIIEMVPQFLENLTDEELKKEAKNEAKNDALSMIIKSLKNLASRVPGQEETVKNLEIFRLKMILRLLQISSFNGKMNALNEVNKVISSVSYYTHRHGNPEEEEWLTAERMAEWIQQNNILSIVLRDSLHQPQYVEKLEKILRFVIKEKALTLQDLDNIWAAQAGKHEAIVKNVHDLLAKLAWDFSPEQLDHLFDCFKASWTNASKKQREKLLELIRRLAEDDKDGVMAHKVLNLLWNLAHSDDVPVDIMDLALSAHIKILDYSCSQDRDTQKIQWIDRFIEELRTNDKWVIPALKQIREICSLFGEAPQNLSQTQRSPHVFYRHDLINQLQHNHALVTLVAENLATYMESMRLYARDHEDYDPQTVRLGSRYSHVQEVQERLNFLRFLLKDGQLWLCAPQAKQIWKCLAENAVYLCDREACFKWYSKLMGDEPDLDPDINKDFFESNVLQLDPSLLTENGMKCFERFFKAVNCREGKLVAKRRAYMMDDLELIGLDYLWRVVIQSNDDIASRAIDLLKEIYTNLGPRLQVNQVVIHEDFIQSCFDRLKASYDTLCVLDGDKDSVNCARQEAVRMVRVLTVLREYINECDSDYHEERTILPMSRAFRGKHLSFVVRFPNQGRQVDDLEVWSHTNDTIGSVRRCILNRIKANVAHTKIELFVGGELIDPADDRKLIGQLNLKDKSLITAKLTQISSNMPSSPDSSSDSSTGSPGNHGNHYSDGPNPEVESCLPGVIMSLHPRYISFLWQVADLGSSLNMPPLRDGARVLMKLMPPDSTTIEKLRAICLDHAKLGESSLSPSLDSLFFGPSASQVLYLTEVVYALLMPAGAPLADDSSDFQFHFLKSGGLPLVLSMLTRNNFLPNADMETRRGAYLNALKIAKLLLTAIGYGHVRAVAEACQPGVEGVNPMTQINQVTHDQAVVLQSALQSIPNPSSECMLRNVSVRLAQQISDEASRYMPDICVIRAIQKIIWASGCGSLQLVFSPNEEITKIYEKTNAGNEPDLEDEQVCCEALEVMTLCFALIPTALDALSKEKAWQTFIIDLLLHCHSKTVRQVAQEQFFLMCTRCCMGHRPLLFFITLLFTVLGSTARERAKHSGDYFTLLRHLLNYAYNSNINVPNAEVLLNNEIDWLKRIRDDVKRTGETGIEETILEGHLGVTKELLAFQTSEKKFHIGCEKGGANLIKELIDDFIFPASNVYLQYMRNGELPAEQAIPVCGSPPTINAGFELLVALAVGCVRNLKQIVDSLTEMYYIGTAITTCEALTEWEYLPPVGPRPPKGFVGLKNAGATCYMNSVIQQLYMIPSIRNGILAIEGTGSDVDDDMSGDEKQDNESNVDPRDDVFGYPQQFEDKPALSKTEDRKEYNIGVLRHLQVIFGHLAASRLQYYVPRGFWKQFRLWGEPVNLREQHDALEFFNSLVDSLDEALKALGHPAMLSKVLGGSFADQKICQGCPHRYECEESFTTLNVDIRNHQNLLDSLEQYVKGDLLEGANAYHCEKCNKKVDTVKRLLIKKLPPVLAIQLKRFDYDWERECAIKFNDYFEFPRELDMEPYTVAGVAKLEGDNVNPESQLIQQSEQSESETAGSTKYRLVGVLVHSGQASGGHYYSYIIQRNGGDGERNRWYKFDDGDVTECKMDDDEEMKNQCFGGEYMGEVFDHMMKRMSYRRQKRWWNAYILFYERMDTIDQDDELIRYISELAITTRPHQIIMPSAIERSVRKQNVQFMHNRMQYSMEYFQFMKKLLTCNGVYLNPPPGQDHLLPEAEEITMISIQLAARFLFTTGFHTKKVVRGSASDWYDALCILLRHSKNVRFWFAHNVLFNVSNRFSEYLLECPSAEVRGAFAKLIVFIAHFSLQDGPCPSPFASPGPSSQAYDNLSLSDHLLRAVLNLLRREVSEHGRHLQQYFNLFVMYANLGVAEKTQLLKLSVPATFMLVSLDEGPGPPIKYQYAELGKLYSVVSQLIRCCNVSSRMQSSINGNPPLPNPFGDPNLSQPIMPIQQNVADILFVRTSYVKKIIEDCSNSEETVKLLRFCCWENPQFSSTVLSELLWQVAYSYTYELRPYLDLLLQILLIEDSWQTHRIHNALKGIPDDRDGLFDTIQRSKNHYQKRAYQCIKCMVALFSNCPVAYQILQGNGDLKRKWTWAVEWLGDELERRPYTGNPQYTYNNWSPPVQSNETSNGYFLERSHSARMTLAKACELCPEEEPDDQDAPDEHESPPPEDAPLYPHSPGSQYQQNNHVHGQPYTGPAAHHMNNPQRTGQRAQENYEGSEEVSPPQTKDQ
Outline: (§1)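 HEK293T lysate (495 µg per sample, in Tris/CHAPS/IGEPAL buffer with protease inhibitors) was treated in triplicate with fragment at 200 µM or with DMSO for 3 h. It was then treated with Biotin-Ahx-Ub-VS (0.5 µM final) for 1 h. Labelled DUBs were NeutrAvidin-enriched, digested with LysC and trypsin, and run by diaPASEF LC-MS/MS. Spectronaut label-free quantities were global-median-normalised. Values are average log2 ratios fragment/DMSO by unpaired t-test, using proteins with ≥2 unique peptides.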

[2] = target: UniProt O00487
UniProt O00487, sequence (O00487 whole entry): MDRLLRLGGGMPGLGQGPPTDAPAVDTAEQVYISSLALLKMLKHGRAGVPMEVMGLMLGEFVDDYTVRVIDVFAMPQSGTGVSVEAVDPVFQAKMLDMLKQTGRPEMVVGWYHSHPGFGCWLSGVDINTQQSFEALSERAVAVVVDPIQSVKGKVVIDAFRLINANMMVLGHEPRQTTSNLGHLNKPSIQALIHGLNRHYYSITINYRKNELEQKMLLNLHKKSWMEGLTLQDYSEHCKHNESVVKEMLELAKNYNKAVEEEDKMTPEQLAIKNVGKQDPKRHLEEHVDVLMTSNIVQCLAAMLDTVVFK
Outline: as §1

[3] = target: UniProt O00507
Outline: as §1

[4] = target: UniProt P51784
UniProt P51784, sequence (P51784 whole entry): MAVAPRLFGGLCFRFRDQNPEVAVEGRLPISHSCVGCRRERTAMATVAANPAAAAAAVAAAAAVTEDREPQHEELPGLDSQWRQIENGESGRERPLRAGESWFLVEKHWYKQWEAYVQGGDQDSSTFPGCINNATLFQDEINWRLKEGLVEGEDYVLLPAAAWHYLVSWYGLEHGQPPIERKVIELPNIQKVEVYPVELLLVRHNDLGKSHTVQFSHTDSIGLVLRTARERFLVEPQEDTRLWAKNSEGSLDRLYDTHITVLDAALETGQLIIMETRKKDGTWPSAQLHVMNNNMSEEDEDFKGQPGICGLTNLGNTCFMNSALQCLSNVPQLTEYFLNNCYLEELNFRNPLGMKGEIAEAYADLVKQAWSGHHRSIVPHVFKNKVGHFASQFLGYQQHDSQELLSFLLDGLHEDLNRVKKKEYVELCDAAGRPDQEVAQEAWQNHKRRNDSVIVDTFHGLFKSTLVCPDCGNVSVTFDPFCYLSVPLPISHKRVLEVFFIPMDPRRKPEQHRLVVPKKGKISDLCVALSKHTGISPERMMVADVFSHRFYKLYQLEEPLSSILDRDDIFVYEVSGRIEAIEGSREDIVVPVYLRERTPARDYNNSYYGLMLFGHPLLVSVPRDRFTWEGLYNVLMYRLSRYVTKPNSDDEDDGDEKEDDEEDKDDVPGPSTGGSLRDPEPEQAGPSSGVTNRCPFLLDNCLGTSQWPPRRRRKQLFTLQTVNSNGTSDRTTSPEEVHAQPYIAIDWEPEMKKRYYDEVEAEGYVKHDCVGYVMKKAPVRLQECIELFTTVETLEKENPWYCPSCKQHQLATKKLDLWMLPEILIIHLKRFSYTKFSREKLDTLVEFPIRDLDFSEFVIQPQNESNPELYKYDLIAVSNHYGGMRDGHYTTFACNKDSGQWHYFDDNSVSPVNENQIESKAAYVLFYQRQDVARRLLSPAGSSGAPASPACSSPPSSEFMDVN
Outline: as §1

[5] = target: T1, UniProt Q5T2D3
T1 sequence (whole entry): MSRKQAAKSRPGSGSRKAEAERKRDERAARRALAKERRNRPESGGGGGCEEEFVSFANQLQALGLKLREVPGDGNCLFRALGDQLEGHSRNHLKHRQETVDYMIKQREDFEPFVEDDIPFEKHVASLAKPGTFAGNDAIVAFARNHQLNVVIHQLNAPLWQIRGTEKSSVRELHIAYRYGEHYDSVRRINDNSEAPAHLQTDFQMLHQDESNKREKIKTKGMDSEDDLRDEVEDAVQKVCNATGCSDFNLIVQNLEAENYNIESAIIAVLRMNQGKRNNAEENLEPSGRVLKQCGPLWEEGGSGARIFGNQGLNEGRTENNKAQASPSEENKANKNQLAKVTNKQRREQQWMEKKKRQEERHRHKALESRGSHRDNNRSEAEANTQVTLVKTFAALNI
Outline: as §1

[6] = target: T2, UniProt Q8TE49
T2 sequence (whole entry): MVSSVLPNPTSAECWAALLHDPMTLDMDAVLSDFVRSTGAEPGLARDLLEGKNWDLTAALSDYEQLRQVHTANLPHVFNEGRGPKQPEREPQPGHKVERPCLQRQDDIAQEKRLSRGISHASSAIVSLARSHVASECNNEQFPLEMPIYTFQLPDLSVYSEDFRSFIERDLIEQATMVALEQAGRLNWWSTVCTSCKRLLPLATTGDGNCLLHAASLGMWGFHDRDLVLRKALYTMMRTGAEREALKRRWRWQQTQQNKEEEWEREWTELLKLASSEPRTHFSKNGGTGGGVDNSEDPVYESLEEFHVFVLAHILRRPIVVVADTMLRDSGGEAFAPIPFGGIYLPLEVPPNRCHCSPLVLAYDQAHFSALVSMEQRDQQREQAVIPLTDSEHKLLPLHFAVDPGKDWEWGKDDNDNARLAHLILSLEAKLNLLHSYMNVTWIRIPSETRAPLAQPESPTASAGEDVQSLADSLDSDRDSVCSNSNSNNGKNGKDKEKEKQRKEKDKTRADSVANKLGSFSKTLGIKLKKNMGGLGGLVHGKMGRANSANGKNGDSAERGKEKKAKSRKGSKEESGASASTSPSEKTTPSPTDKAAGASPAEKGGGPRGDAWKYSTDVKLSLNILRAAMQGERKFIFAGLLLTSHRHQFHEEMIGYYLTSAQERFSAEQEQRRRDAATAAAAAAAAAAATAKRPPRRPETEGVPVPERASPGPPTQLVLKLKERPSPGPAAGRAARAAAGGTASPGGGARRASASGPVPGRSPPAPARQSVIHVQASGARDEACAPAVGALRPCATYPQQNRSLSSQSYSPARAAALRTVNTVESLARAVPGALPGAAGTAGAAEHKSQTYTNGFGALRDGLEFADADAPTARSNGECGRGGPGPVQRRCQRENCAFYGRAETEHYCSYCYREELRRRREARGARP
Outline: as §1

[7] = target: T3, UniProt Q9P2H5
T3 sequence (whole entry): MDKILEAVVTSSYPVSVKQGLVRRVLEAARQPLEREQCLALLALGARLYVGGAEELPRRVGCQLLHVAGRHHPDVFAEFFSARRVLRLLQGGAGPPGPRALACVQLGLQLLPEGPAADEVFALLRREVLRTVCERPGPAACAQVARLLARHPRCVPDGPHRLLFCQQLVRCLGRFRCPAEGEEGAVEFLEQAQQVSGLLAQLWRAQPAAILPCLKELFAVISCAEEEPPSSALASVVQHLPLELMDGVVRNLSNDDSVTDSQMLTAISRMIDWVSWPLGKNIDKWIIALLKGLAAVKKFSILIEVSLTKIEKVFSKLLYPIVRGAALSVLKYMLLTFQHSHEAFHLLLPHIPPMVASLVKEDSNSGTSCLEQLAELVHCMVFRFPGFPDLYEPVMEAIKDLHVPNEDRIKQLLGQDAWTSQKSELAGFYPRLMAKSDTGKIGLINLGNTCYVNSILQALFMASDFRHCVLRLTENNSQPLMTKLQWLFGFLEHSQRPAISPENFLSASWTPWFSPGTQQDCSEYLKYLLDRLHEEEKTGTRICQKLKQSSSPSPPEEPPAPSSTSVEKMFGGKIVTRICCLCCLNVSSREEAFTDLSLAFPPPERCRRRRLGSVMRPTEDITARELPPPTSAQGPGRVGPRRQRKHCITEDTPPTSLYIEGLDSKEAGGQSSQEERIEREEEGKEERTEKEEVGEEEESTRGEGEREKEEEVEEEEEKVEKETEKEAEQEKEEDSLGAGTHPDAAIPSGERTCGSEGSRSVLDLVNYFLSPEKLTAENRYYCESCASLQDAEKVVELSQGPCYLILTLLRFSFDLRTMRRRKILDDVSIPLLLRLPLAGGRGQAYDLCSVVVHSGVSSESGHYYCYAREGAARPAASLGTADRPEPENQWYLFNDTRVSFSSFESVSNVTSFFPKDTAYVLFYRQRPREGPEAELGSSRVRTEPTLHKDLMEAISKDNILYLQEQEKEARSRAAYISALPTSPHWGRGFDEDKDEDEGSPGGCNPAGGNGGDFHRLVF
Outline: as §1

[8] = target: T4, UniProt Q9UGI0
T4 sequence (whole entry): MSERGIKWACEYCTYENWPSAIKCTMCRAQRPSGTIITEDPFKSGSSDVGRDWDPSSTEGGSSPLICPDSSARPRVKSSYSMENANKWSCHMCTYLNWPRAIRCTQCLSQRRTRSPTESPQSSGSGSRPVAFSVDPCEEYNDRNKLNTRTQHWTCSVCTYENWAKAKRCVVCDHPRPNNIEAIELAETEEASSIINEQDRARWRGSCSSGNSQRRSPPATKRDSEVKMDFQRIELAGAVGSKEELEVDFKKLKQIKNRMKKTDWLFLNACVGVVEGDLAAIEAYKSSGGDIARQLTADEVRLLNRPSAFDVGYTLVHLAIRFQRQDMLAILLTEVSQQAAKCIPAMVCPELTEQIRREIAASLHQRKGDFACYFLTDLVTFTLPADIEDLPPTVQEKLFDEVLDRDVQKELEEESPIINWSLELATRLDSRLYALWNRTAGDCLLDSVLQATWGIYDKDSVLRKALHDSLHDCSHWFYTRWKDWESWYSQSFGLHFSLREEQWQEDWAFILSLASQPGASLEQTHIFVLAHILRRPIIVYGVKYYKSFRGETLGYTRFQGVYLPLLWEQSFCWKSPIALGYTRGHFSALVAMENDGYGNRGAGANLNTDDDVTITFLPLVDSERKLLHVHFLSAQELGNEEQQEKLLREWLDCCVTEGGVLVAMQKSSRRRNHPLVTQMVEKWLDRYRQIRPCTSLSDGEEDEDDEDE
Outline: as §1

[9] = target: T5, YOD1 (UniProt Q5VVQ6)
T5 sequence (whole entry): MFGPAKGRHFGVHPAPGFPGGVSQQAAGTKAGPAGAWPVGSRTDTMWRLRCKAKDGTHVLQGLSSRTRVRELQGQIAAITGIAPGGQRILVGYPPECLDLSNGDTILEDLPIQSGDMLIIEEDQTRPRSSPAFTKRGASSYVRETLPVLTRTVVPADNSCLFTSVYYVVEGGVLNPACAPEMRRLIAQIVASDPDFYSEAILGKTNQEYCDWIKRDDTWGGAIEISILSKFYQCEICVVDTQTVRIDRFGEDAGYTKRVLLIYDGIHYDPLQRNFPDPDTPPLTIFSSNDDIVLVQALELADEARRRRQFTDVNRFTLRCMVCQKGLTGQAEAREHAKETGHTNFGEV
Outline: as §1

Measured: log2 ratio of Biotin-Ahx-Ub-VS probe labelling

CN(CCC(O)c1ccc(Br)cc1)C(=O)CCl (centres undefined)
active: [6] -1.29
inactive: [1] -0.275 | [2] -0.00696 | [3] -0.198 | [4] -0.124 | [5] -0.111 | [7] -0.328 | [8] -0.555 | [9] 0.00847
